In all, about 33,000 sequences were measured (“E-score (-0.5 to 0.5)”: median about -0.012, highest 2% from about 0.27 on). The full list was thinned out, with the highest values kept by preference.
These sequences were tested against T1, Vhr1 (UniProt P40522) (assay: PBM E-score (8-mer binding enrichment) (E-score (-0.5 to 0.5)); higher = stronger / more preferred TF binding). Conditions: protein concentration: 200 nM; construct: GST-full length.
T1 sequence: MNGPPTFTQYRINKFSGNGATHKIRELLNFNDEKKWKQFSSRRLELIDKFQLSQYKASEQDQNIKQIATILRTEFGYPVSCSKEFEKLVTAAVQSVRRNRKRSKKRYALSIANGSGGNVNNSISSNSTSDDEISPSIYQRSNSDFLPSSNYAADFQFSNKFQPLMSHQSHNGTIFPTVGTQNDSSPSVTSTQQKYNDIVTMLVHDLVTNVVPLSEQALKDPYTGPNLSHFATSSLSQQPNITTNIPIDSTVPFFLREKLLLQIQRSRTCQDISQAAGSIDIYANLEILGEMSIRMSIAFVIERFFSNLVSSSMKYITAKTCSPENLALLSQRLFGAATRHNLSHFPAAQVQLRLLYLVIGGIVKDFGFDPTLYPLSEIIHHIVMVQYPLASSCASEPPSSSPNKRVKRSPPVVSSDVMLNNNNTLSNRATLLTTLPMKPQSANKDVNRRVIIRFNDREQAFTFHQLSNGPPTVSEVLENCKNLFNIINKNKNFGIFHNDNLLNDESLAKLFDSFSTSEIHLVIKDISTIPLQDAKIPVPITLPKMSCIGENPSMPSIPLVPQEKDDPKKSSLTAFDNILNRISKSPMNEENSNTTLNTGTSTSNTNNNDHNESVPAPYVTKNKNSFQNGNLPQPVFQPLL
Procedure, shortened: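 Masliner-normalised scans of fluorescent anti-GST signal were the basis for scoring. That signal came from GST-tagged yeast transcription factors applied at about 100-200 nM to double-stranded universal all-10-mer Agilent arrays on fresh or once-stripped slides. Each ungapped eight-base word, pooled with its reverse complement, received an E-score from the Universal PBM Analysis Suite.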

| Sequence | PBM E-score |
| --- | --- |
| ATGAGTCC | 0.389 |
| AGTGGTGC | -0.0378 |
| CCTTCTGA | -0.149 |
| ACGCTTAC | -0.205 |
| GCTGATGA | 0.185 |
| GGTCGACC | 0.32 |
| GATACATC | 0.224 |
| AGAGCACG | 0.00968 |
| ACTCATCC | 0.412 |
| AAGTCACT | 0.209 |
| GATTGACA | 0.0916 |
| CATGGCTA | 0.224 |
| AATTAGTC | 0.29 |
| CGGATCCA | 0.298 |
| ATCAGGCC | -0.0546 |
| GAGGTGTA | -0.038 |
| ACGTCACC | -0.0531 |
| AGGCTGGC | 0.00081 |
| ACCACATG | 0.262 |
| CCTATTAG | -0.167 |
| ATACTGTA | 0.224 |
| CCCGTCGG | 0.065 |
| ACCCTACC | 0.00399 |
| AAACACAT | 0.252 |
| CATGTAGA | 0.00603 |

| Sequence | PBM E-score |
| --- | --- |
| AAGGCCCT | -0.164 |
| GTGGGTAA | 0.138 |
| AGAGTCGA | 0.157 |
| ATACTCAT | 0.277 |
| ACGACTGC | -0.0133 |
| ACCCACAG | 0.157 |
| GCTGTCCC | -0.206 |
| AGAAATCT | -0.217 |
| AATCACAT | 0.17 |
| CGCGGCTC | 0.278 |
| AGTCATTC | 0.384 |
| AGTGACTA | 0.367 |
| CTAGTATA | 0.0509 |
| CAAAGCCG | -0.295 |
| CAGTACCG | 0.0537 |
| CCTCATCC | -0.182 |
| ATTCATCC | 0.0498 |
| ATGGTAGG | 0.104 |
| ACGCGCGC | 0.107 |
| CCAGGACA | -0.0732 |
| GGCGTTAC | -0.119 |
| CTCGTGAA | 0.0314 |
| ACTCGGAT | 0.186 |
| AAGTAACA | 0.0225 |
| GATCCATC | 0.194 |

| Sequence | PBM E-score |
| --- | --- |
| CACAGCCG | 0.281 |
| GTTTGAAA | -0.0935 |
| TCGAGTCA | 0.399 |
| CGATACGA | -0.0911 |
| CGAAGAAC | 0.0807 |
| GCTCATGA | 0.16 |
| ACCACATA | 0.125 |
| AGTCGGTA | -0.0272 |
| TACTCGGA | 0.126 |
| GCATCATA | 0.136 |
| ATCATATC | 0.3 |
| GGTAATCA | 0.288 |
| CCCGAGTC | 0.387 |
| ACTCAGCG | 0.133 |
| AAAGTCAT | 0.256 |
| AAGAGTCG | 0.281 |
| GATCATAC | 0.114 |
| CCTACACG | -0.0152 |
| CACCCGCC | 0.329 |
| CCAGGTTA | -0.0596 |
| ATTGTTCC | 0.127 |
| AGTCACTC | 0.428 |
| AGTGAGTC | 0.466 |
| GACTCATA | 0.388 |
| ATCCCCGC | 0.129 |

| Sequence | PBM E-score |
| --- | --- |
| ACAGTCAG | 0.228 |
| GCACTTTA | -0.249 |
| ATAGTCCC | 0.0218 |
| CTGGCTCC | 0.0343 |
| CGTCACTA | 0.0865 |
| CGAGTCAG | 0.429 |
| CACTTGAA | -0.042 |
| GGTCAGCA | 0.15 |
| CGAGCGAG | 0.262 |
| AGCACCAG | -0.0111 |
| ATTACTTG | 0.164 |
| CCGGTAGC | -0.00183 |
| GCGACTAC | 0.341 |
| CATTCCGA | 0.0348 |
| ACACGACT | 0.277 |
| CGTCGGCA | 0.044 |
| ATAAGGGA | -0.137 |
| AGAATAGG | 0.026 |
| AGCCCTAC | -0.108 |
| CAGAATGA | 0.0955 |
| ACAGGCGC | -0.173 |
| AACCGCGA | 0.278 |
| CCGAATGC | -0.0649 |
| CTGGTTCC | 0.0593 |
| CAGAGTCA | 0.344 |

| Sequence | PBM E-score |
| --- | --- |
| CATGCATC | 0.28 |
| AATGATAA | 0.106 |
| GTCATGAC | 0.31 |
| ACTACCAA | 0.163 |
| AAAATCTT | -0.316 |
| ATTCACGG | 0.0271 |
| GATTGGGC | -0.102 |
| ATTCACCC | 0.135 |
| CCTTTGCC | -0.17 |
| CACTCCGC | 0.144 |
| GAGATTCA | 0.0192 |
| GTGGTTCA | 0.254 |
| TAGTGTGA | 0.088 |
| AAGACTCT | 0.209 |
| TACGTCAA | -0.139 |
| AATAATCA | 0.203 |
| GAGTTGGC | 0.161 |
| CGAATCAC | 0.331 |
| AAAGGTGC | -0.162 |
| CCGGTGGC | -0.0116 |
| CAGTCAAC | 0.216 |
| CTGAACCA | 0.245 |
| CTATAGGC | -0.243 |
| GAGACTTA | -0.164 |
| ACATGTGA | 0.0459 |

| Sequence | PBM E-score |
| --- | --- |
| ACTCGACG | 0.269 |
| CAGGGTCA | 0.00801 |
| GCACCTGA | -0.00933 |
| CCTGATTA | 0.158 |
| CGAATCAG | 0.344 |
| CTGGAATC | 0.104 |
| CCAGTCAG | 0.0854 |
| GCTTAGGA | -0.0935 |
| ACATGACT | 0.446 |
| GAATGCAC | 0.109 |
| AGTCCCCG | 0.0704 |
| CGACAATA | 0.0881 |
| CTCCCCGC | 0.325 |
| ACGGGAGG | -0.13 |
| ATAGACGG | 0.00408 |
| CGGAACCG | 0.0495 |
| TAGTTGAA | 0.134 |
| GACTTGTA | 0.0565 |
| AGGATCTC | -0.119 |
| AACCAACT | 0.0869 |
| AACTCCGA | 0.115 |
| AGACTCAC | 0.399 |
| CGATCGCA | 0.178 |
| CGACTCAC | 0.448 |
| CGGCAGCA | -0.0628 |

| Sequence | PBM E-score |
| --- | --- |
| GGACGCTA | -0.324 |
| GACTATAC | 0.322 |
| GGCAAGAC | -0.138 |
| AGGGTCGA | 0.158 |
| AGGACTTA | -0.0181 |
| GGCTGGTA | 0.0349 |
| GGCGACTA | 0.212 |
| ATGAAGCG | -0.136 |
| CAGTCATC | 0.419 |
| CCTGACTC | 0.479 |
| GGACTCCC | 0.0918 |
| GAAAATTC | -0.274 |
| CGGATTGA | 0.132 |
| AAGGCAGC | -0.132 |
| GACAGACA | 0.294 |
| GGCTAACA | -0.0545 |
| ATACTGTG | 0.0981 |
| TGAAATAA | -0.158 |
| GTGTGTGA | 0.298 |
| GGAGTCCA | 0.163 |
| AGGGCTCG | -0.079 |
| AGCAGCGG | 0.0635 |
